These results are taken from publication PMC5540273 (PLoS ONE, 2017).

One test has as its system AAK1. To be noted: concentration: 1 μM, replicates: in singlicate; n = 1.
The next test has as its system ABL1-nonphosphorylated. Particulars: concentration: 1 μM, replicates: in singlicate; n = 1.
In another test the test system is ABL1-phosphorylated. Particulars: concentration: 1 μM, replicates: in singlicate; n = 1.
A further test has as its system T1, p38-alpha.
T1 construct: gene MAPK14

In a further test the test system is T2, p38-beta.
T2 construct: gene MAPK11
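For %Inh in this document: KINOMEscan kinase panel screen.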
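For Kd in this document: kd values determined as follow-up on hits from a single-replicate KINOMEscan panel screen.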

As to `O=C(NCCCN1CCCC1=O)c1cnc(NCc2cc(Cl)ccc2Cl)nc1NC1CCNCC1`, the “%Inh” value in the test on AAK1, with ABL1-nonphosphorylated and with ABL1-phosphorylated was 0% throughout.
The term Kd denotes the concentration at which binding is half-saturated. On to `Nc1nc(-c2cccnc2)c(-c2ccnc3ccccc23)s1` [GW684083], for which the dissociation constant Kd in the test with TNIK is above 10000 nM. In addition, the “%Inh” value in the test on AAK1 turned out to be 57%; in the test on ABL1-nonphosphorylated, 0%; in the test with ABL1-phosphorylated, 0%.
In turn, `CC(C)(C)OC(=O)NC1CCCN(c2cc(-c3ccc4c(N)n[nH]c4c3)nc(N)n2)C1` (stereo not drawn) [GSK2286096] gave a Kd in the test on TSSK3 above 10000 nM. Besides, the “%Inh” value in the test on AAK1 is recorded as 60%; with ABL1-nonphosphorylated, 0%; in the test with ABL1-phosphorylated it was 0%.
For the compound `CS(=O)(=O)CCNCc1ccc(-c2ccc3ncnc(Nc4ccc(OCc5ccccc5)c(Cl)c4)c3c2)o1.Cl` [GW574783], the “%Inh” value was 13% with AAK1, 0% in the test with ABL1-nonphosphorylated and 0% with ABL1-phosphorylated.
In the case of `O=C(Nc1n[nH]c2nc(-c3ccco3)c(Br)cc12)c1ccc(CN2CCCC2)cc1.O=C(O)[C@H](O)[C@@H](O)C(=O)O` [SB-742352], the figures for the “%Inh” value in the test on AAK1, with ABL1-nonphosphorylated and with ABL1-phosphorylated were 0%, 63% and 36%, respectively.
In the test with TNNI3K, `O=C(Nc1ccccc1)Nc1ccc(Oc2ccc3nccn3n2)cc1` displayed a Kd above 10000 nM. The figures for the “%Inh” value with AAK1, with ABL1-nonphosphorylated and in the test on ABL1-phosphorylated were 0%, 66% and 18%, respectively.
Consider `COc1cc2c(Nc3cccc(NC(=O)c4ccccc4)c3)ncnc2cc1OCCCN1CCOCC1` [GSK223810], for which the results for the Kd with p38-alpha and in the test with p38-beta were 440 nM and 100 nM, respectively. Also, the “%Inh” value with AAK1 stood at 45%; in the test on ABL1-nonphosphorylated it was 41%; in the test with ABL1-phosphorylated, 0%.
Regarding `NC(=O)c1sc(-n2cnc3ccccc32)cc1OCc1ccccc1F` [GSK1024306], the Kd with p38-alpha is 280 nM. The results for the “%Inh” value with AAK1, in the test with ABL1-nonphosphorylated and with ABL1-phosphorylated were 45%, 0% and 0%, respectively.
On to `COc1cc2ncnc(Nc3ccc(OCc4ccccc4Br)c(Cl)c3)c2cc1OC.Cl` [GI261590], for which the “%Inh” value with AAK1 is 15%; in the test on ABL1-nonphosphorylated, 0%; with ABL1-phosphorylated, 0%.
